Screening results from PubChem BioAssay.
A selection: hits, their analogues and other compounds. The true share with any hit is near 12%.
Arbovirus anti = blocks arbovirus infection | inhibition, % at 10 µM | arbovirus infection cell-based antiviral screen | 0.37% of 200,000 active; in the data active = inhibition above about 30%
Lmaj promast = Leishmania major promastigote growth inhibition; Leishmania major promastigotes, resazurin fluorescence viability; inhibition, % at 10 µM; 9% of 200,000 active; AID 1063; in the data active = inhibition above about 50%;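 note: promastigotes grown with compound for 44 hours at 28 °C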
CHOP inhibitor = inhibitors of CHOP induction in ER stress response; CHO-K1 CHOP-promoter luciferase, tunicamycin-induced, 15-18 h; inhibition, % at 10 µM; 3.8% of 220,000 active; AID 2732;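 active = compounds that reduced the stress-induced luciferase reporter signal by more than about 70% of percent inhibition, limit read from the data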;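 note: 0% = tunicamycin plus vehicle and 100% = wells without tunicamycin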
WT yeast gro inh = growth inhibition of WT yeast, mitochondrial fusion screen | mitochondrial fusion phenotypic screen, WT strain | inhibition, % at 10 µM | 2.1% of 190,000 active; in the data active = inhibition above about 58%; tested in S. cerevisiae
Active calls of the source: *; nt = not tested or not shown.

SMILES	Arbovirus anti	Lmaj promast	CHOP inhibitor	WT yeast gro inh
CCCCNCCOCCOc1ccc(C)cc1[N+](=O)[O-]	2	91*	1	-6
COc1cccc(-c2csc(N3CCN(C(=S)Nc4ccccc4)CC3)n2)c1	6	-4	39	10
Cc1ccc(C(C(=O)NC2CCCCC2)N(Cc2ccco2)C(=O)C2COc3ccccc3O2)o1 (centres undefined)	0	19	15	27
CCN(CC)c1ccc(N/C(N)=N/c2nc(C(F)(F)F)cc(=O)[nH]2)cc1	-7	1	73*	2
O=C(Nc1nnc(COc2ccccc2)s1)C1CCN(S(=O)(=O)c2ccc(Cl)cc2)CC1	5	-5	80*	-42
NNc1nc2cccnc2n(CCNc2ncc(C(F)(F)F)cc2Cl)c1=O	-12	-7	2	-7
COc1ccc(-n2nc([N+](=O)[O-])c(=NCCc3ccc(Cl)cc3)n2O)cc1	-9	26	34	17
CCS(=O)(=O)N1CCN(CC2CC3C=CC2C3)CC1 (centres undefined)	2	93*	-16	4
CN1CCN(CCC(=O)N/N=C/c2ccccc2F)CC1	nt	nt	2	nt
COc1ccc(Cl)cc1C(=O)Nn1c(-c2cccs2)nc2ccccc2c1=O	-5	61*	42	-1
Cc1cc(C)nc(Nc2ncc(O)n2-c2ccc(C)c(C)c2)n1	7	-3	18	3
COc1ccc(-n2c(-c3ccc(F)cc3)cnc2SCC(=O)NCc2ccco2)cc1	-5	100*	-15	-1
O=C(c1ccccn1)c1cc2ccccc2n1S(=O)(=O)c1ccccc1	0	34	9	-22
COc1cccc(Nc2nnc(SCC(=O)Nc3sccc3C(N)=O)s2)c1	1	65*	12	-14
CCOC(=O)Cc1csc(NC(=O)c2ccc(C)o2)n1	-5	5	-18	-17
COc1cccc(NC(=O)C(NC2CCCC2)c2ccccc2)c1 (centres undefined)	-6	14	82*	-16
CC(C)CN(CCOc1cccc(N2C(=O)C3=C(CCCC3)C2=O)c1)CC(C)C	-4	63*	52	13
COc1ccc(OCC(=O)N(Cc2ccco2)C2CCS(=O)(=O)C2)cc1 (centres undefined)	nt	nt	-17	nt
CCc1cc(OCCN(C)C)ccc1Cl	2	5	7	-2
Cc1c(C)n(Cc2ccccc2)c2ccc(C(=O)OCCCN(C)C)cc12	-31	100*	65	87*
C/C(CCc1ccc2c(c1)OCO2)=N\N=C1\NC(=O)CC(C(=O)Nc2ccc(Cl)cc2)S1 (centres undefined)	10	-7	32	73*
Cc1cnc(C(=O)NCC(c2ccccc2)c2ccccc2)cn1	-6	-3	-9	-6
C=CCOc1c(Br)cc(CNc2ccc(NC(=O)C(C)C)c(OC)c2)cc1OC	-5	99*	9	-17
Cc1cc(C)c2ccc(NN)nc2c1O	-31	99*	9	-36
Cc1ccc(-n2c(C)cc(/C=C3/SC(=O)N(CC(=O)N4CCOCC4)C3=O)c2C)nc1	nt	nt	-15	nt
SMILES	Arbovirus anti	Lmaj promast	CHOP inhibitor	WT yeast gro inh
CCCN(CCC)C1=CC(=[N+]2CCCC2)CC(C)(C)C1	4	100*	20	-6
O=C(NCCCN1CCCC1)C1CCN(C(=O)c2cc3sccc3n2Cc2ccc(F)cc2)CC1	13	93*	-20	-14
c1ccc2c(c1)[nH]c1c(N3CCSCC3)ncnc12	0	86*	46	40
O=C(CSc1nncs1)NC(=O)NC1CCCC1	10	-9	-6	-1
Cc1ccc(CSCC(=O)N/N=C/c2sccc2C)cc1	6	12	95*	26
CCCNc1nc(C)cc(-c2cc(C(=O)NC3CCCC3)on2)n1	nt	nt	15	nt
COc1ccc(NC(=O)C(=O)NCCC2=CCCCC2)c(OC)c1	-3	55*	32	-25
O=C(CCNC(=O)c1ccco1)Nc1ccc(Cl)cc1	-9	4	-7	2
Cc1ccc2cc(C3C(C#N)=C(N)Oc4c3ccc3cccnc43)c(=O)[nH]c2c1 (centres undefined)	-30	91*	66	0
Cc1c(Cl)cccc1NC(=S)N(Cc1cccnc1)Cc1ccccc1Cl	-11	95*	41	35
O=C(O)COn1c(-c2ccc(Cl)cc2)nc2ccc(Cl)cc21	0	5	-7	8
COc1ccc(NC(=S)NNc2ccc([N+](=O)[O-])cc2S(=O)(=O)Nc2ccc(C)cc2C)cc1	-16	1	57	10
